Source: PubChem (National Center for Advancing Translational Sciences (NCATS))
Most compounds without a hit are left out; they make up all but 0.4% or so of the library.
TRPV1 PAM: human TRPV1 potentiation. TRPV1-expressing cells, Fluo-8 calcium influx, capsaicin EC20 potentiation. 320,000 tested, 0.02% active. potentiation, % at 8.33 µM; in the data active means potentiation above about 80%; inconclusive means between about 30% and that limit; further: 0% is about no effect
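Cells expressing TRPV1 were dye-loaded with Fluo-8 and read kinetically: 10 s baseline, 3 min after compound (agonist portion), then 2 min after EC20 capsaicin (allosteric enhancer portion). Calcium-bound dye fluorescence at 480/520 nm.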
TRPML1 blocker: inhibitors of human TRPML1 channel; AID 624415; activity change, negative = inhibition, % (test concentration not listed); TRPML1-inducible cells, Ca2+ dye fluorescence, FDSS; stronger effect = lower value; inhibition of EC80 agonist-evoked calcium signal; 390,000 tested, 0.02% active; Q9GZU1; in the data active means activity change below about -50%; inconclusive means between about -30% and that limit;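 further: stimulus is agonist 54-4 at its EC80 concentration; on the % scale 0 is the no-effect control and ±100 the full control effect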
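Calcium fluorescence in TRPML1-DL cells induced overnight with Tet: a 110 s read after compound pin addition, then a 110 s antagonist read after challenge with 54-4 at 4 uM final (EC80).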
TRPV1 agonist: activates the human vanilloid receptor TRPV1; Q8NER1; TRPV1-expressing cells, Fluo-8 calcium influx, agonist mode; activation, % at 8.33 µM; 320,000 tested, 0.19% active; AID 540275; in the data active means activation above about 80%; inconclusive means between about 30% and that limit; further: 0% is about no effect
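Cells expressing TRPV1 were dye-loaded with Fluo-8 and read kinetically: 10 s baseline, 3 min after compound (agonist portion), then 2 min after EC20 capsaicin (allosteric enhancer portion). Calcium-bound dye fluorescence at 480/520 nm.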
TRPML1 ag: activates the human TRPML1 channel; Q9GZU1; AID 624414; 410,000 tested, 0.12% active; TRPML1-expressing cells, Ca2+ dye fluorescence, FDSS; activation, % (concentration not given with the values); in the data active means activation above about 50%; inconclusive means mostly about 30% to 49%; further: 0% is about no effect
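In this qHTS format, compounds were pin-transferred onto Ca8-dye-loaded TRPML1-DL cells induced with Tet overnight, and intracellular Ca2+ fluorescence was recorded kinetically for 110 s after a 10 s baseline. A subsequent 4uM final 54-4 (EC80) addition followed by a second 110 s read served as the antagonist phase.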
USP1-UAF1 inh: blocks the human USP1/UAF1 deubiquitinase complex; O94782; recombinant USP1/UAF1, Ub-Rhodamine cleavage fluorescence; Potency, µM (series often up to 57.1 µM), for the others: top-dose activity change, negative = inhibition, most hits filed as inhibitors; 390,000 tested, 0.23% active; active means well fitted inhibition curve with a large enough effect; inconclusive means small, poorly fitted or top-dose-only effect; inactive means no such curve, though single readings can be large or run the other way; further: potency means the concentration at half of the fitted maximal effect; on the % scale 0 is the no-effect control and ±100 the full control effect; nearly all actives have a fitted effect of over 60% in size
Target sequence (O94782 whole entry, looked up): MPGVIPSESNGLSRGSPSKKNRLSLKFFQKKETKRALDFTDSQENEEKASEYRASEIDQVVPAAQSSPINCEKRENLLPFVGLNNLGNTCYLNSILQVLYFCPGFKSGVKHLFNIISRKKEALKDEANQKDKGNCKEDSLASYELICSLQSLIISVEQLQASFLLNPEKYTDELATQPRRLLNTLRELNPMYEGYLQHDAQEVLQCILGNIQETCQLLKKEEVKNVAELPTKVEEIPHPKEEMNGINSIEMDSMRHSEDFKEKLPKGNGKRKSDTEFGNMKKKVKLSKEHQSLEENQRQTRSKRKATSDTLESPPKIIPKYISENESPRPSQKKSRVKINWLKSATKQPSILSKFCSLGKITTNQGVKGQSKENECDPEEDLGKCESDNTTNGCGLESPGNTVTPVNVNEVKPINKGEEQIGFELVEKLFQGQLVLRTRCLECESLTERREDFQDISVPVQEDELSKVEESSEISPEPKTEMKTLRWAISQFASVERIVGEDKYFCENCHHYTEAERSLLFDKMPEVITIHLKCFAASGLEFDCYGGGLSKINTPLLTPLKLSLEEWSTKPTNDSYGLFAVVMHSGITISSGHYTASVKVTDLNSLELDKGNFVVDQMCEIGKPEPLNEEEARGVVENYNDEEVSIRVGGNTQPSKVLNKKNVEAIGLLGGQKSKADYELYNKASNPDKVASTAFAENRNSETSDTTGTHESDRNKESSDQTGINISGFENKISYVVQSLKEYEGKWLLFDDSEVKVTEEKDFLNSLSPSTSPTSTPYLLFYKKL
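USP1/UAF1 complex at 1 nM was preincubated with compound for 15 min at room temperature, then Ub-Rho substrate (150nM final) was added. Fluorescence (480/540 nm) was read kinetically, 6 reads every 60 seconds.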
Active calls of the source: *; ? = inconclusive; . = no result shown; ! = a repeat was not active.

SMILES	TRPV1 PAM	TRPML1 blocker	TRPV1 agonist	TRPML1 ag	USP1-UAF1 inh
CC(CC(C#N)(c1ccccc1)c1ccccc1)N1CCOCC1 (centres undefined)	.	-1.3	.	0.6	-4.3%
O=C1C(=O)c2cccc3cccc1c23	-0.4	-18.2	-7.2	0.6	-13.8%
O=C1NC(=S)N(c2ccc(F)cc2)C(=O)/C1=C\c1ccoc1	2.6	-12.5	0.3	1.2	28.2µM*
Nc1ccc(C2(c3ccc(N)cc3)c3ccccc3-c3ccccc32)cc1	-5.4	34.5	-0.2	0.2	-22.1%
CCOC(=O)c1ccc(NC(=O)c2cccn(Cc3ccc(C)cc3)c2=O)cc1	.	-20.4	.	-0.9	-9.2%
COc1ccc(N2C(=O)/C(=C/c3ccc(C)o3)C(=O)NC2=S)cc1	-6.0	1.1	-3.9	1.3	-18.9%
CN1CCN(c2ccc(N)cc2Cl)CC1	84.9*	-15.4	-14.3	0.4	-10.8%
COc1cccc(C2=NOC(C(=O)N3CCC4(CC3)OCCO4)C2)c1 (centres undefined)	-0.4	-7.1	-2.0	0.8	3.6%
Nc1c(C(=O)NC2CCCC2)c2nc3ccccc3nc2n1CC1CCCO1 (centres undefined)	-11.9	13.2	?	-0.1	28.2µM*
Cc1ccc(N2C(=O)/C(=C/c3ccc(CN(CCC#N)S(C)(=O)=O)o3)C(=O)NC2=S)cc1C	5.7	.	-1.8	.	.
COc1ccc(OC)c(N2C(=O)NC(=O)/C(=C/c3ccc([N+](=O)[O-])s3)C2=O)c1	9.7	9.7	-1.0	-0.6	15.8µM*
Cc1c(N=Nc2c(O)[nH]c(=O)[nH]c2=O)c(=O)n(-c2ccccc2)n1C	2.9	-11.6	-1.5	0.1	-8.7%
CCCCn1c(O)c(C(C)=NCCc2c[nH]c3ccccc23)c(=O)[nH]c1=O	14.2	-12.2	14.5	1.2	-23.6%
COc1ccc(OC)c(N2C(=O)/C(=C/c3ccco3)C(=O)NC2=S)c1	-14.5	23.9	-5.0	-0.5	15.8µM*
CCCCNC(=O)c1c(N)n(CCCOC)c2nc3ccccc3nc12	-1.8	4.1	?	0.4	11.2µM*
NC1=C(Br)C(=O)c2ccccc2C1=O	6.4	-6.2	-4.3	2.9	8.91µM*
CCOC(=O)c1c(NS(=O)(=O)c2ccccc2)n(CCCOC)c2nc3ccccc3nc12	9.0	-4.2	5.8	-0.6	1.78µM*
O=C(Oc1c(Cl)cc(Cl)c2ccccc12)N1CCCCC1	-4.4	-12.6	25.7	68.0*	-9.2%
CC1Oc2cc3c(-c4c(O)cc(O)c5c(O)c6c(cc45)OC(C)C(C)C6=O)c(O)cc(O)c3c(O)c2C(=O)C1C (centres undefined)	-3.8	.	-3.1	.	12.6µM*
C[C@H]1COC2=C1C(=O)C(=O)c1c2ccc2c1CCCC2(C)C	-1.9	.	9.2	.	31.6µM*
Nc1ccc2c3c(cccc13)-c1ccccc1-2	.	-5.9	.	?	5.62µM*
O=c1oc(-c2cccc(C(F)(F)F)c2)nn1-c1ccc(C(F)(F)F)cn1	.	29.5	.	1.0	?
CCN1/C(=C/C=C/C2=[N+](CC)c3ccccc3C2(C)C)C(C)(C)c2ccccc21	.	-14.6	.	75.6*	25.1µM*
Nc1ccc2ccccc2c1	.	14.2	.	1.0	-4.7%
O=C(/C=C/c1ccc(Br)cc1)NC(=S)N1C[C@H]2C[C@H](C1)c1cccc(=O)n1C2	0.4	.	-1.1	.	-12.9%
SMILES	TRPV1 PAM	TRPML1 blocker	TRPV1 agonist	TRPML1 ag	USP1-UAF1 inh
CC(=O)N1CCN(c2ccc([N+](=O)[O-])cc2C=C2C(=O)NC(=O)NC2=O)CC1	17.8	12.0	1.7	-0.1	-4.8%
CN1/C(=C\C=C2C(=O)NC(=O)NC2=O)C(C)(C)c2ccccc21	-20.1	-10.0	?	81.4*	?
Cc1ccc2c(c1)C1CN(C)CCC1N2C(=O)c1cn(-c2ccccc2)nc1-c1ccccc1 (centres undefined)	-7.7	31.9	21.3	1.1	-11.7%
Cc1nc2c(=O)n(C)c(=O)nc-2n(C)n1	?	1.6	2.6	-0.2	0.0316µM*
Cc1cccc(CN2C(=O)CN=C(c3ccccc3)c3ccccc32)c1	.	13.1	.	2.4	-27.1%
O=C(/C=C/c1c[nH]c2ccccc12)c1c(O)n(CCc2ccccc2)c(=O)[nH]c1=O	-3.5	-2.2	?	13.8	25.1µM*
O=C1C(=O)c2ccccc2-c2ccccc21	-13.7	-4.1	2.2	4.4	1µM*
CCCCCn1c(NC(=O)c2ccco2)c(C(=O)OCC)c2nc3ccccc3nc21	-2.0	-3.1	3.8	-0.1	7.08µM*
CN1CCN(c2ccc(/C=C3\C(=O)NC(=S)N(c4cccc(Br)c4)C3=O)o2)CC1	3.2	-8.4	20.0	12.0	31.6µM*
COc1ccccc1CCNC1CCC(C(C)(C)C)CC1 (centres undefined)	-11.0	23.9	3.2	0.8	-11.3%
O=C1NC(=S)N(c2ccc(F)cc2)C(=O)/C1=C/c1ccco1	6.2	.	3.2	.	.
CCOc1ccc(NC(=O)c2ccc(F)c(S(=O)(=O)NCc3ccc4c(c3)OCO4)c2)cc1	.	-27.1	.	3.0	?
COc1ccc(C(=O)N2C[C@H]3C[C@@H](C2)c2cccc(=O)n2C3)cc1OC	-3.3	.	1.4	.	21.2%
COCCCn1c(N)c(C(=O)OCCOC)c2nc3ccccc3nc21	-12.4	7.2	0.1	-0.8	-7.1%
CN(C)C(Cc1ccccc1)C(=O)c1c[nH]c2ccccc12 (centres undefined)	7.5	-16.1	11.1	0.3	-24.9%
CC1(C)CSC(=NCc2ccccc2)N1	-25.6	8.2	?	91.4*	3.5%
Cc1cccc(N2C(=O)/C(=C/c3ccc(CN(CCC#N)S(C)(=O)=O)o3)C(=O)NC2=S)c1	2.6	-6.7	2.8	-0.1	25.1µM*
O=C(c1cc2cc(F)ccc2[nH]1)N1CCC2(CC1)OCCO2	26.8	17.0	3.3	0.2	-6.2%
O=C(O)CC1OCC=C2CN3CCC45C6=CC(=O)C(=O)C([N+](=O)[O-])=C6NC4C1C2CC35 (centres undefined)	20.0	33.2	-1.6	-0.9	5.01µM*
CC(C)c1ccc(C(c2c(O)c3ccccc3oc2=O)c2c(O)c3ccccc3oc2=O)cc1	.	6.8	.	1.3	28.2µM*
C[n+]1c2cc(N)ccc2cc2ccc(N)cc21	.	?	.	104.4*	3.98µM*!
CN1C(=O)/C(=C\c2ccc(N3CCCCC3)o2)C(=O)NC1=S	9.3	1.3	3.1	10.1	-26.2%
Cc1ccc(Cn2nc(C(=O)Nc3ccc(Br)cc3)cc2C)cc1	-2.7	66.5	107.9*	5.1	-12.3%
CN1/C(=C\C=C\C2=[N+](C)c3ccc4ccccc4c3C2(C)C)C(C)(C)c2ccccc21	-9.8	.	0.3	.	.
O=C(O)CC1OCC=C2CN3CCC45c6ccccc6NC4C1C2CC35 (centres undefined)	14.1	-5.5	-1.2	2.0	6.8%
CCOc1cc(CNCCc2c[nH]c3ccccc23)cc(Cl)c1OC	-0.1	-4.4	7.5	-0.8	-3.9%
